Reference: PubChem BioAssay (Tox21)
A number with no mark means an inactive call. Results filed as inconclusive are left out. Where a call stands in place of a potency, no number is given. Calls of active or inactive are those of the source. Calls come from the whole dose curve.

Target: 5-hydroxytryptamine receptor 2A (Homo sapiens) (UniProt P28223)
Assay: 5-hydroxytryptamine receptor 2A (HTR2A) small molecule agonists, cell-based qHTS assay (AID 1963587); note: nearly all actives have a fitted effect of over 30% in size
Settings: HTR2A-CHO cells, calcium flux fluorescence, agonist mode; series mostly up to 76.8 µM
Method in brief: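 HTR2A-CHO cells, plated 18 h at 37 C/5% CO2, dye-loaded 1 h at 37 C; compounds in DMSO added by pin tool (agonist mode). Intracellular calcium flux read as kinetic fluorescence on FDSS over 2 min at 1 s intervals.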

5-hydroxytryptamine receptor 2A (Homo sapiens), sequence (P28223 whole entry, looked up): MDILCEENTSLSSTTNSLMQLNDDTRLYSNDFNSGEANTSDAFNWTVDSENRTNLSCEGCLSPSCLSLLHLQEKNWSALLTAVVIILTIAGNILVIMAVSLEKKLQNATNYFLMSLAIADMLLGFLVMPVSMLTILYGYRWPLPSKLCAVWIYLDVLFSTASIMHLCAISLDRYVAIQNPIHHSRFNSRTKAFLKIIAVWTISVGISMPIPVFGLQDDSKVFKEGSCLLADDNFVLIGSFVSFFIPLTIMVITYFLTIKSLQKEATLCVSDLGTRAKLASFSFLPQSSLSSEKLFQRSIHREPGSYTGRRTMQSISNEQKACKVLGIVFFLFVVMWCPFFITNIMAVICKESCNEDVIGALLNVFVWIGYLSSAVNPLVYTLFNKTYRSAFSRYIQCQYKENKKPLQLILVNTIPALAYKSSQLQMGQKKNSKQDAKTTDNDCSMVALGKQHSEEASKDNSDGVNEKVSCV

Compound	Potency	activation
S=C(NC1CCCCC1)NC1CCCCC1	inactive	
O=c1cc(-c2ccccc2)oc2ccccc12	inactive	
CC(C)(N=C=O)c1cccc(C(C)(C)N=C=O)c1	inactive	
Nc1cccc(N)n1	inactive	
O=S(=O)(Oc1ccc(Cl)cc1Cl)c1ccccc1	inactive	
C[N+](C)(C)CC(O)CCl (configuration not stated)	inactive	
Cn1sccc1=O	inactive	
NCCNCCNCCNCCN	inactive	
COc1ccc(N)c(C)c1	inactive	
O=C(O)c1ccc(C(=O)O)c(C(=O)O)c1	inactive	
CCCCCCCCCCCC(=O)N(C)CC(=O)O	inactive	
CCC(C)NC(N)=O (configuration not stated)	inactive	
CC(=O)OC1CC(C)OC(C)O1 (configuration not stated)	inactive	
CC(C)CC(C)O (configuration not stated)	inactive	
COCc1ccc(COC)cc1	inactive	
CCCCNc1ccccc1	inactive	
CCCCC(CC)COC(C)=O (configuration not stated)	inactive	
O=C1CCCCC1	inactive	

Compound	Potency	activation
CCC(C)c1ccccc1O (configuration not stated)	inactive	
Cc1cccc(C)c1[N+](=O)[O-]	inactive	
N#Cc1ccc(C2CCCc3cncn32)cc1 (configuration not stated)	inactive	
CC(=O)OC/C=C(\C)CC/C=C(\C)CCC=C(C)C	inactive	
O=C1CCC(=O)O1	inactive	
CS(=O)(=O)c1ccc(Cl)cc1	inactive	
Cc1cccnc1	inactive	
CNCCS(=O)(=O)O	inactive	
O=C(O)c1ccccc1C(c1ccc(O)cc1)c1ccc(O)cc1	inactive	
CN1Cc2c(N)cccc2C(c2ccccc2)C1 (configuration not stated)	inactive	
C[n+]1ccn(CCO)c1	inactive	
CCOC(=O)c1c(C)n(C)c2ccc(O)cc12	inactive	
CC1=CC[C@@H]2C[C@H]1C2(C)C		-0.177% [at 15.9 µM]
c1ccc2c(c1)-c1cccc3c1c-2cc1ccccc13	inactive	
C=CC(=O)NCOCCCC	inactive	
O=[N+]([O-])c1ccc2nc[nH]c2c1	inactive	
CCCCCCCO	inactive	
CCCCCCCCCCCCCCCCCCOCC(O)CO (configuration not stated)	inactive	

Target: Muscarinic acetylcholine receptor M1 (Homo sapiens) (UniProt P11229)
Sequence (P11229 whole entry, looked up): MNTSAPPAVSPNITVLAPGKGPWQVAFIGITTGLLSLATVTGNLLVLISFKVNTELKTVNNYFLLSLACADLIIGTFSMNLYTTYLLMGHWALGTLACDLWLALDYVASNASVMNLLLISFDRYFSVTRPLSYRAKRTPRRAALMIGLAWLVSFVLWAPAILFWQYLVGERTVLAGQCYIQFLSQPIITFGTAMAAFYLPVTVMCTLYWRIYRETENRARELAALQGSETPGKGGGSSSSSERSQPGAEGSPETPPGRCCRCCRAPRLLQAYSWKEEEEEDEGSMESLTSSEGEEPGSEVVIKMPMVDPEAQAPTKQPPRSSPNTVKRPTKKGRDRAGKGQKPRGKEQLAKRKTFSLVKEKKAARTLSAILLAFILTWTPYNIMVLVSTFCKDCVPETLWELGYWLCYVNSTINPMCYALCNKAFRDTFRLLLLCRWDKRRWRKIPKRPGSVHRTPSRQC
Assay: Cholinergic receptor muscarinic 1 (CHRM1) small molecule antagonists, cell-based qHTS assay (AID 1963588); note: nearly all actives have a fitted effect of over 40% in size
Settings: CHRM1-CHO antagonist mode, calcium flux fluorescence; series mostly up to 61.5 µM
Method in brief: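 Compounds were tested at 15 concentrations in three independent runs. Dye-loaded CHRM1-CHO cells were exposed 5 min at room temperature before stimulation by acetylcholine added at 50nM. Intracellular calcium was read kinetically on FDSS for 3 min.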

Compound	Potency	activity, negative = inhibition
S=C(NC1CCCCC1)NC1CCCCC1	inactive	
O=c1cc(-c2ccccc2)oc2ccccc12	inactive	
CC(C)(N=C=O)c1cccc(C(C)(C)N=C=O)c1	inactive	
Nc1cccc(N)n1	inactive	
O=S(=O)(Oc1ccc(Cl)cc1Cl)c1ccccc1	inactive	
C[N+](C)(C)CC(O)CCl (configuration not stated)	inactive	
Cn1sccc1=O	inactive	
NCCNCCNCCNCCN	inactive	
COc1ccc(N)c(C)c1	inactive	
O=C(O)c1ccc(C(=O)O)c(C(=O)O)c1	inactive	
CCCCCCCCCCCC(=O)N(C)CC(=O)O	inactive	
CCC(C)NC(N)=O (configuration not stated)	inactive	
CC(=O)OC1CC(C)OC(C)O1 (configuration not stated)	inactive	
CC(C)CC(C)O (configuration not stated)	inactive	
COCc1ccc(COC)cc1	inactive	
CCCCNc1ccccc1	inactive	
CCCCC(CC)COC(C)=O (configuration not stated)	inactive	
O=C1CCCCC1	inactive	

Compound	Potency	activity, negative = inhibition
CCC(C)c1ccccc1O (configuration not stated)	inactive	
Cc1cccc(C)c1[N+](=O)[O-]	inactive	
N#Cc1ccc(C2CCCc3cncn32)cc1 (configuration not stated)	inactive	
CC(=O)OC/C=C(\C)CC/C=C(\C)CCC=C(C)C	inactive	
O=C1CCC(=O)O1	inactive	
CS(=O)(=O)c1ccc(Cl)cc1	inactive	
Cc1cccnc1	inactive	
CS(=O)(=O)O	inactive	
O=C(O)c1ccccc1C(c1ccc(O)cc1)c1ccc(O)cc1	inactive	
CN1Cc2c(N)cccc2C(c2ccccc2)C1 (configuration not stated)	inactive	
C[n+]1ccn(CCO)c1	inactive	
CC1=CC[C@@H]2C[C@H]1C2(C)C		-2.89% [at 12.6 µM]
c1ccc2c(c1)-c1cccc3c1c-2cc1ccccc13	inactive	
C=CC(=O)NCOCCCC	inactive	
O=[N+]([O-])c1ccc2nc[nH]c2c1	inactive	
CCCCCCCO	inactive	
CCCCCCCCCCCCCCCCCCOCC(O)CO (configuration not stated)	inactive	

Target: Muscarinic acetylcholine receptor M1 (Homo sapiens) (UniProt P11229)
Assay: Cholinergic receptor muscarinic 1 (CHRM1) small molecule agonists, cell-based qHTS assay (AID 1963589); note: nearly all actives have a fitted effect of over 35% in size
Settings: CHRM1-CHO cells, agonist mode, calcium flux fluorescence; series mostly up to 76.8 µM
Method in brief: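 Fluorescent calcium dye reports M1 activation in stably transfected CHO cells. Compounds, 15 concentrations, added after 1 h dye loading at 37 C; kinetic reading at 1 sec intervals.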

Compound	Potency	activation
S=C(NC1CCCCC1)NC1CCCCC1	inactive	
O=c1cc(-c2ccccc2)oc2ccccc12	inactive	
CC(C)(N=C=O)c1cccc(C(C)(C)N=C=O)c1	inactive	
Nc1cccc(N)n1	inactive	
O=S(=O)(Oc1ccc(Cl)cc1Cl)c1ccccc1	inactive	
C[N+](C)(C)CC(O)CCl (configuration not stated)	inactive	
Cn1sccc1=O	inactive	
NCCNCCNCCNCCN	inactive	
COc1ccc(N)c(C)c1	inactive	
O=C(O)c1ccc(C(=O)O)c(C(=O)O)c1	inactive	
CCCCCCCCCCCC(=O)N(C)CC(=O)O		-0.383% [at 6.97 µM]
CCC(C)NC(N)=O (configuration not stated)	inactive	
CC(=O)OC1CC(C)OC(C)O1 (configuration not stated)	inactive	
CC(C)CC(C)O (configuration not stated)	inactive	
COCc1ccc(COC)cc1	inactive	
CCCCNc1ccccc1	inactive	
CCCCC(CC)COC(C)=O (configuration not stated)	inactive	
O=C1CCCCC1	inactive	

Compound	Potency	activation
CCC(C)c1ccccc1O (configuration not stated)	inactive	
Cc1cccc(C)c1[N+](=O)[O-]	inactive	
N#Cc1ccc(C2CCCc3cncn32)cc1 (configuration not stated)	inactive	
CC(=O)OC/C=C(\C)CC/C=C(\C)CCC=C(C)C	inactive	
O=C1CCC(=O)O1	inactive	
CS(=O)(=O)c1ccc(Cl)cc1	inactive	
Cc1cccnc1	inactive	
CS(=O)(=O)O	inactive	
O=C(O)c1ccccc1C(c1ccc(O)cc1)c1ccc(O)cc1	inactive	
CN1Cc2c(N)cccc2C(c2ccccc2)C1 (configuration not stated)	inactive	
C[n+]1ccn(CCO)c1	inactive	
CCOC(=O)c1c(C)n(C)c2ccc(O)cc12	inactive	
CC1=CC[C@@H]2C[C@H]1C2(C)C		-0.0486% [at 15.8 µM]
c1ccc2c(c1)-c1cccc3c1c-2cc1ccccc13	inactive	
C=CC(=O)NCOCCCC	inactive	
O=[N+]([O-])c1ccc2nc[nH]c2c1	inactive	
CCCCCCCO	inactive	
CCCCCCCCCCCCCCCCCCOCC(O)CO (configuration not stated)	inactive	
